Bioassay records as filed in PubChem.
BAZ2B block = inhibitors of human BAZ2B bromodomain; Q9UIF8; Potency, µM (top dose mostly 114 µM), for the others: at the highest dose activity change, negative = inhibition, most hits filed as inhibitors; 4.4% of 360,000 active; AlphaScreen BAZ2B-H3K14Ac peptide displacement; further: potency means the concentration at half of the fitted maximal effect; on the % scale 0 is the no-effect control and ±100 the full control effect; nearly all actives have a fitted effect of over 60% in size
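AlphaScreen displacement: compounds (up to 110uM) incubated 30 min at room temperature with a preformed 50 nM BAZ2B/50 nM biotinylated H3K14Ac peptide complex in PBS pH 7.4 with Tween-20. Donor and acceptor beads at 10 ug/mL final added, 20 min light-protected before reading.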
HP1b chromo inh = HP1-beta chromodomain-methylated histone interaction inhibition. Potency, µM (highest dose often 114 µM), for inactives: top-dose activity change, negative = inhibition, most hits filed as inhibitors. AlphaScreen HP1-beta / biotin-H3K9me3 peptide binding. P83916. 0.56% of 390,000 active; further: potency means the concentration at half of the fitted maximal effect; nearly all actives have a fitted effect of over 70% in size
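Compound inhibition of the preformed complex between 50 nM HP1-beta and 50 nM biotinylated H3K9me3 peptide was read by AlphaScreen. Buffer was PBS pH 7.4 with 0.01% Tween-20. Incubations ran 30 min at room temperature, with 10 ug/mL donor/acceptor beads.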
G9a inh = inhibitors of human histone lysine methyltransferase G9a; Potency, µM (series often up to 102 µM), for inactives: at the top dose activity, negative = inhibition, hits mostly inhibitors; AID 504332; 8.8% of 350,000 active; Q96KQ7; G9a H3K9 monomethylation, AlphaScreen, 2 h; further: potency means the concentration at half of the fitted maximal effect; on the % scale 0 is the no-effect control and ±100 the full control effect; nearly all actives have a fitted effect of over 75% in size
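Readings reflect AlphaScreen signal from monomethyl-H3K9 antibody detection. HMT at 20 nM; substrate b-H3K9 500 nM; cofactor SAM 20 uM; 2 h RT reaction; compounds tested as titrations in qHTS with 15 min preincubation.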
Six1-Eya2 blk = Six1/Eya2 interaction inhibition. Q15475+O00167. activity change, % (test concentration not listed). AlphaScreen GST-Six1/His-Eya2 binding, biochemical; stronger effect = lower value. AID 651725. 0.56% of 360,000 active; in the data active means activity change below about -65%; inconclusive means mostly about -30% to -63%; further: on the % scale 0 is the no-effect control and ±100 the full control effect
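AlphaScreen with GST-Six1 and His-Eya2 (5X mix: 250 nM and 500 nM), glutathione donor and nickel acceptor beads; buffer 50 mM Tris pH 8.0, 300 mM NaCl, 1 mM TCEP; 1 h at 37 C in the dark.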
CtBP-E1A inh = CtBP/E1A binding inhibition; 0.49% of 340,000 active; AlphaScreen GST-E1A/His-CtBP binding, 1536-well; stronger effect = lower value; activity change, % (concentration not given with the values); in the data active means activity change below about -65%; inconclusive means mostly about -30% to -63%; further: on the % scale 0 is the no-effect control and ±100 the full control effect
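In 5 uL wells, 23 nL compound meets equimolar GST-E1A and His-CtBP (5X stock 125 nM each) for 2 h, 37 °C. Beads (5X, 50 ug/mL) then 1 h, 37 °C, dark.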
JMJD2A Tudor inh = blocks the human JMJD2A Tudor domain | 4.4% of 390,000 active | AlphaScreen JMJD2A-Tudor / H3K4me3 peptide binding | O75164 | Potency, µM (highest dose often 114 µM), inactives show top-dose activity change, negative = inhibition, hits mostly inhibitors | AID 504339; further: potency means the concentration at half of the fitted maximal effect; on the % scale 0 is the no-effect control and ±100 the full control effect; nearly all actives have a fitted effect of over 50% in size
Target sequence (O75164 whole entry, looked up, the tested form may be a part): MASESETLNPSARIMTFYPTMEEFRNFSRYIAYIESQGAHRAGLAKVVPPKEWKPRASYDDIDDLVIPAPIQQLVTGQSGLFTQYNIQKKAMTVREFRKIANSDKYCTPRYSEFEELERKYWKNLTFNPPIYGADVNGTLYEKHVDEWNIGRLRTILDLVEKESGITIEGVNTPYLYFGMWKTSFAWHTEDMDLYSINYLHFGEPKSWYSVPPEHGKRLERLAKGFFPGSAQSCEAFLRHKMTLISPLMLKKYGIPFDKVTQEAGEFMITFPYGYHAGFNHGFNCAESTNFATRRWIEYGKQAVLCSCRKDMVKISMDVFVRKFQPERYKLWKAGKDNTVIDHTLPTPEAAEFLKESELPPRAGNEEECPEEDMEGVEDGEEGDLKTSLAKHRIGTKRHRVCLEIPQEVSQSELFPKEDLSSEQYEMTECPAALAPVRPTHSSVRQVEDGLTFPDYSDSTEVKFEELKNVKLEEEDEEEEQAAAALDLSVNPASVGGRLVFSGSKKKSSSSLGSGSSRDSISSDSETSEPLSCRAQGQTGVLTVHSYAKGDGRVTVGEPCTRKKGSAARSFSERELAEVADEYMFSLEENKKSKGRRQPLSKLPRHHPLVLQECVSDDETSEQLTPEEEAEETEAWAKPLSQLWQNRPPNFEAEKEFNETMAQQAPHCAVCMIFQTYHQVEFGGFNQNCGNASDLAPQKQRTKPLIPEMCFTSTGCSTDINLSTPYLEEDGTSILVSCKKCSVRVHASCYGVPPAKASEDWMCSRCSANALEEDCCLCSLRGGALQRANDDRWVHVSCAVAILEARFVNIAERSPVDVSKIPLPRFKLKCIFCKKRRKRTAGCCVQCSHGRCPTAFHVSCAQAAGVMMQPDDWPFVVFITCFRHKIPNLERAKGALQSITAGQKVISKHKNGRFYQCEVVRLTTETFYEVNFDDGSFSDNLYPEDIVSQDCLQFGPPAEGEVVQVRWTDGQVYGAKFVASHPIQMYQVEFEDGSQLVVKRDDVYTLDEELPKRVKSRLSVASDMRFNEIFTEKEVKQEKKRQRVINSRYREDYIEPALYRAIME
Numbers without * were called inactive; ? = inconclusive; nt = no result shown; ! = a repeat was not active; [ ] = another dose, or the depositor's remark. Compounds with a hit are over-represented: about 10% of the library has one in this group of screens. Unless noted, the call rests on the fitted dose curve; in most records, active means well fitted inhibition curve with a large enough effect; inconclusive means small, poorly fitted or top-dose-only effect; inactive means no such curve, though single readings can be large or run the other way.

SMILES	BAZ2B block	HP1b chromo inh	G9a inh	Six1-Eya2 blk	CtBP-E1A inh	JMJD2A Tudor inh
COc1cc2c(cc1NC(=O)COc1cc(C)ccc1C)oc1ccccc12	-7%	25%	-39%[59 µM]	nt	nt	-9%
O=C(OCc1ccccc1F)c1ccc(-c2nnn(Cc3ccccc3)n2)cc1	11%	101%	1%[59 µM]	nt	nt	71%
O=[N+]([O-])c1ccc(OCC(O)CN(CCO)CCO)cc1 (configuration not stated)	-7%	24%	-18%[59 µM]	10	6	-10%
CCn1c(=O)c(=O)[nH]c2cc(C(=O)NCC3CCCCC3)ccc21	5%	23%	?	-6	-1	-20%
O=C(Nc1ccc(N2CCOCC2)cc1N1CCOCC1)c1ccco1	2%	?	?	-2	2	56µM*
CCN1CCN(c2ccc(S(=O)(=O)N3CCOCC3)cc2NC(=O)c2ccc(Cl)cc2Cl)CC1	-4%	16%	13µM*	-8	-2	-16%
COc1cc(NC(=O)c2noc3c2CC(C)CC3)c(OC)cc1Cl (configuration not stated)	3%[57.1 µM]	13%	-22%[59 µM]	nt	nt	-12%
Cc1ccc(NS(=O)(=O)c2cc(NC(=O)c3ccc4c(c3)NC(=O)CS4)ccc2Cl)c(C)c1	-38%	?	2.8µM*	-13	-17	-35%
CCOc1c(Br)cc(C(N)=O)cc1OC	-11%	-18%	-2%	2	0	56µM*
NC(=O)C1CCN(c2nc(-c3ccccc3F)cs2)CC1	?	12%	1%[12.7 µM]	nt	nt	-30%
COc1ccc(C)cc1Nc1n[n+](-c2ccccc2)c(-c2cc([N+](=O)[O-])cc(OC)c2O)s1	?	-2%	32µM*	-7	3	?
O=C(CCCSc1nc2ccccc2[nH]1)NCc1ccc(Cl)cc1	-2%	43%	10µM*	-2	nt	-17%
Cc1ccc(CN2CCN(Cc3ccccn3)CC2CCO)cc1 (configuration not stated)	56µM*	32%	1%	-4	2	-12%
COc1ccc(NC(=O)NCCN2CCc3ccccc3C2)cc1	2%	16%	?	0	-1	20µM*
CCCc1[nH]c2ccc(C(=O)OC)cc2c1CCC	?	-3%	?	-7	nt	?
CCCCNCCOCCOc1ccc(C)cc1Br	?	-35%	10µM*	0	14	3.5µM*
Cc1cccc(-n2c3nc(=O)[nH]c(=O)c-3cc3c(Cl)cccc32)c1C	2%	39%	-41%[59 µM]	nt	nt	-11%
Cc1ccccc1NC(=O)c1cc(-c2ccco2)nc2ccccc12	nt	?	nt	-19	-16	20µM*
CCN1c2ccccc2-c2nc(SCC(=O)NCc3ccc(Cl)cc3)ncc2S1(=O)=O	4%	21%	1%[59 µM]	nt	nt	5%
CCOc1ccc(-c2nnc(N)s2)cc1	8%	21%	12%[59 µM]	2	8	-9%
NC(=S)n1[nH]c(-c2ccc([N+](=O)[O-])cc2)c(N=Nc2cccc(Cl)c2)c1=O	?	-18%	35µM*	5	0	40µM*
O=S(=O)(Nc1cccc2cccnc12)c1ccc(Br)cc1	nt	nt	nt	nt	nt	16%
O=C(O)/C=C/C(=O)N1CCN(c2ccc(F)cc2)CC1	-25%	-13%	50µM*	-11	-10	-73%
Cn1cc(S(=O)(=O)N2CCc3ccccc32)cc1C(=O)Nc1ccc(C(F)(F)F)cc1	-36%	-17%	?	nt	nt	?
O=C(CC1C(=O)NCCN1Cc1ccccc1C(F)(F)F)NCCn1cccn1 (configuration not stated)	-30%	28%	35µM*	4	1	-14%
SMILES	BAZ2B block	HP1b chromo inh	G9a inh	Six1-Eya2 blk	CtBP-E1A inh	JMJD2A Tudor inh
O=[N+]([O-])c1ccc(OCc2n[nH]c(=S)n2-c2ccccc2)cc1	-25%	5%	3.5µM*	5	7	45µM*
CCCCN=C(NNc1ccc(Br)cc1)C(=O)OCC	?	-10%	11µM*	-19	-12	?
Cc1ccccc1NC(=O)CSc1n[nH]c(-c2ccco2)n1	-20%	25%	-18%	2	8	-5%
O=C(NCc1ccc(Cl)cc1)c1ccc2c(c1)NC(=O)C(CS(=O)(=O)Cc1ccc(F)cc1Cl)N2 (configuration not stated)	10%[57.1 µM]	18%	16µM*	nt	nt	?
NC(=S)Cc1nc2n(n1)Cc1ccccc1-2	-23%	-14%	4µM*	-1	-8	25µM*
COc1cccc(N2CCN(C(=O)C3CCN(S(=O)(=O)c4c(C)noc4C)CC3)CC2)c1	-4%	50%	6%[59 µM]	nt	nt	-17%
c1ccc(C2=Nn3c(Cn4nnc5ccccc54)nnc3SC2)cc1	-5%	27%	?	1	0	-7%
O=C(Oc1ccc(C(=S)N2CCC(O)CC2)cc1)c1ccc(Cl)cc1	-12%	40%	?	-90*	-84*	-14%
COc1cccc(CNC(=O)c2cc(S(=O)(=O)N3CCCCC3)cn2C)c1	-10%	7%[57 µM]	-15%[59 µM]	nt	nt	-12%
Cn1cnc(S(=O)(=O)N2CCCC(C(=O)NCc3ccccc3Cl)C2)c1 (configuration not stated)	0%	59%	20%[59 µM]	nt	nt	5%
CCOC(=O)c1c(NC(=O)C2CC(Cl)=CCC2C(=O)O)sc2c1CCCCC2 (configuration not stated)	50µM*	-6%	45µM*	-7	5	?
CCOC(=O)C(C(C)=O)c1c(Br)c(O)c(O)c2c(C(=O)c3ccc(C)cc3)coc12 (configuration not stated)	40µM*	?	?	?	?	?
Cc1ccc(CNC(=O)CSc2nc3ccccc3[nH]2)cc1	-20%	54%	25µM*	-8	nt	-12%
CCOC(=O)c1nc(NCc2ccccc2)sc1C	?	?	3.5µM*	-8	-6	79µM*
COc1ccc(C2=C(N3CCN(c4cccc(C)c4)C(C)C3)c3ccccc3C2=O)cc1 (configuration not stated)	4.5µM*	?	5µM*	nt	nt	7.1µM*
Cc1ccc(S(=O)(=O)CCC(=O)c2ccc(F)cc2)cc1	8%	49%	126%	-1	-10	-3%
COc1ccc(NC(=O)CCCN2C(=O)CN(C)C2=O)c(OC)c1	50µM*	-12%	-6%[12.7 µM]	-15	nt	50µM*
COc1ccc(C2/C=C\CC(NS(=O)(=O)c3ccc(C)cc3)CC(=O)N2Cc2ccccc2F)cc1 (configuration not stated)	nt	15%	nt	-3	-3	-27%
CCOC(=O)C(=CNc1ccc(C(F)(F)F)cc1Cl)C(=O)OCC	24%	97%	121%	2	5	59%
COc1ccc(CCn2c(N)c(C#N)c3nc4ccccc4nc32)cc1OC	2%	71%	-10%[12.7 µM]	-65*	-69*	15%
C=CCOc1cccc(CNCc2ccncc2)c1	-34%	29%	-46%[59 µM]	6	-2	-36%
CC1(C)CC(=O)c2c(oc3cc(O)c(O)cc23)C1	-37%	-32%	3.5µM*	-1	3	14µM*
